# Laboratory results reported in ChEMBL document CHEMBL3988442, “University of Dundee, Small-Polar-MMV Screening Library” (2021).
# Molecular target: AMP-activated protein kinase, AMPK (Homo sapiens) (UniProt P54646+O43741+P54619+Q9UGJ0+Q9Y478+Q13131+Q9UGI9)
# Experiment: AMP-dependent Kinase enzyme assay. An in vitro enzyme assay that detects ADP turnover that is directly proportional to AMPK activity. This uses naive AMPK that is activated during the assay with MK-8722
# Assay type: functional
# Set-up: scale not given: direction of the effect not stated beside the values
# Settings: 30 µM
row,Structure (SMILES),Percent Effect [%]
1,O=C(NCC(O)c1cccc(F)c1)C1CCN(C(=O)C2CCC2)CC1 (stereo not given),-3.62
2,c1ccc(OCCCn2ccnc2-c2cn(C3CCNCC3)nn2)cc1,-1.92
3,CNS(=O)(=O)c1c(C)sc2ccccc12,7.5
4,CCc1c(C)nc(-n2nc(-c3cccs3)cc2N)[nH]c1=O,-6.28
5,CC(O)CN1CCN(C(=O)CCOc2ccccc2F)CC1 (stereo not given),-1.3
6,CN1CC(c2n[nH]c(=O)n2-c2cccc(Cl)c2)CC1=O (stereo not given),-12.1
7,CCn1nc(C)c(C(=O)N2C[C@@H](CN(C)C)[C@@H](CO)C2)c1C,-14.6
8,CC(C)(NCCCOc1ccc(C#N)cc1)c1nccs1,3.77
9,CCOC(=O)C(C)Nc1ccc(CCN2CCOCC2)cc1 (stereo not given),-1.34
10,CSc1ccc(CNC2CCCc3c2cnn3C)cc1 (stereo not given),7.44
11,CN(C)S(=O)(=O)N1CCCCCC1c1cc(-c2ccc(F)cc2)no1 (stereo not given),18
12,Cc1noc(C)c1S(=O)(=O)N1CCC(n2cccn2)CC1,-5.45
13,COc1cccc(CN(C)Cc2nc3cc(C)ccc3[nH]2)c1O,5.48
14,O=C(NCC1CCS(=O)(=O)C1)N(Cc1ccncc1)C1CC1 (stereo not given),-5.47
15,Cc1ccccc1[C@@H]1CN(CCOCCO)C[C@H]1C(=O)O,-1.24
16,Cc1ccc(S(=O)(=O)N(CC2CCOC2)C2CC2)cc1N(C)C (stereo not given),-15
17,Cc1nccn1CCCN1CCCC(c2ccccc2)C1 (stereo not given),-4.4
18,CC1CCN(c2ccc(C(=O)N3CCCC3c3nncn3C)cn2)CC1 (stereo not given),-4.84
19,CCOc1ccc(Oc2cc(CN)ccn2)cc1,-43.1
20,CC1(C)CC1(C(=O)N1CC(c2cccnc2)C1)c1ccc(F)cc1 (stereo not given),3.87

row,Structure (SMILES),Percent Effect [%]
1,Fc1ccc(C2(c3noc(CCN4CCCCO4)n3)CCOC2)cc1 (stereo not given),5.16
2,CC(C)c1nnc(CN2CCCc3ccc(S(N)(=O)=O)cc32)o1,0.503
3,COc1cccc(CC(=O)N2CCc3ncnc(NCCO)c3CC2)c1,-1.01
4,Cc1nc(CNC(=O)Nc2c(C)n[nH]c2C)cs1,-7.09
5,CCCN1CCN(S(=O)(=O)c2ccccc2OC)[C@H]2CS(=O)(=O)C[C@H]21,2.61
6,CC(NC(=O)N1CCC1)c1ccc(S(C)(=O)=O)cc1 (stereo not given),4.53
7,CNc1nc(C(=O)N2CCn3nc(C(=O)OC)cc3C2)cs1,-0.197
8,CC(C)Cn1ncc(C(=O)NS(=O)(=O)c2ccccc2)c1C1CC1,4.86
9,COc1cc2c(cc1CNCc1cccnc1-n1cccn1)OC(C)C2 (stereo not given),5.16
10,CS(=O)(=O)NCC1CCCN(Cc2ccccc2F)C1 (stereo not given),-6.5
11,Cc1nc(NC(=O)C(C)N(C)Cc2ccc3c(c2)OCO3)sc1C (stereo not given),6
12,CCNc1ncc(C(=O)NCc2csc(C)n2)cn1,-2.12
13,Clc1cc(NCc2ccncc2)nc2[nH]ccc12,-59.2
14,Cn1cnnc1C1CCCN(Cc2nc(Cc3ccccc3)no2)C1 (stereo not given),12.2
15,CN(Cc1cc(Br)cn1C)C(=O)Cc1cccc(O)c1,-0.828
16,Cc1ccccc1CCC(=O)N1CCc2ncnc(NCCO)c2CC1,0.622
17,COCCCC1CCCCN1Cc1cn2cc(C)ccc2n1 (stereo not given),7.53
18,C[C@@H]1CN(Cc2cc3ccccc3n2C)CC[C@@]1(O)C1CC1,14.8
19,COCc1cccc(NCc2cccnc2)c1,0.23
20,Cc1nnc(CN(Cc2ccco2)Cc2cccc3c2OCO3)n1C,-4.86
